Measurements published in PubChem BioAssay AID504423 (Broad Institute, 2011).
Several values for one entry are separate records, joined by “and”; a condition that tells them apart may be missing. Equal entries are not always repeated. The whole screen tested about 340,000 compounds, of which about 260 (0.076%) were called active. This is one part of a sample in which actives are shown more often than they occur.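 How the source made its calls: active means highest replicate inhibition at or above 60% at 9 µM, even if other replicates fall short; inactive means all replicates below 60% inhibition.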

These molecules were tested on Kaposi's sarcoma herpesvirus LANA C-terminal domain (residues 932-1162) DNA binding (assay: inhibitors of KSHV C-LANA binding to DNA, primary screen, biochemical, fluorescence polarization, FAM-LBS DNA, MBP-C-LANA, single point (AID 504423;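 further: 0% = neutral control wells and 100% = 4 µM acridine orange control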)). Conditions: at 9 µM, active compounds read high.

inhibition, active:
C=CC1=C(C(=O)O)N2C(=O)[C@@H](NC(=O)/C(=N/OCC(=O)O)c3csc(N)n3)[C@H]2SC1 95.4%, Cc1nn(C)cc1N1C(=O)c2cccc3c(N)ccc(c23)C1=O 73%, Cc1cc(/C=N/Nc2ccc([N+](=O)[O-])cn2)c(C)n1-c1cccc(C(=O)O)c1 64.5%, COc1ccc(CN2CCN(Cc3ccc(OC)c(OC)c3OC)CC2)cc1 79%, Nc1ccc2nc3c(=O)[nH]c(=S)[nH]c3nc2c1 81%

inhibition, inactive:
C[C@H](CO)N1C[C@H](C)[C@H](CN(C)C(=O)Nc2ccc(C(F)(F)F)cc2)Oc2c(NC(=O)c3ccncc3)cccc2C1=O -3.26%, CN1CCC2(CC1)NC(=O)NC2=O 0.656%, Cc1cc2nc(SCCN3CCOCC3)[nH]c2cc1C -0.479%, Fc1ccccc1Cc1ccc(Cl)nn1 -0.587%, O=C(Cc1ccc(S(=O)(=O)N2CCOCC2)s1)Nc1ccc(Br)c(C(F)(F)F)c1 -0.373%, COc1cccc(COC(=O)C2CCN(S(=O)(=O)c3ccc(Cl)cc3)CC2)c1OC 0.51%, CCC(C)C1(C2CCCC2)NC(=O)NC1=O (stereo not drawn) 3.17%, COC(=O)C1=C(O)/C(=C/c2ccc(OCC(=O)Nc3ccccc3)cc2)N=C1C 0.272%, CCCCC(CC(C)O)c1n[nH]c(=S)n1-c1ccccc1 (stereo not drawn) 0.671%, COc1cc(CN2CCN(Cc3ccc(C)cc3)CC2)c([N+](=O)[O-])cc1OC -0.737%, O=C1Nc2cc(C(=O)N3CCC(N4CCCCC4)CC3)ccc2S/C1=C\c1ccccc1 -4.28%, C=CC1=C(C(=O)O)N2C(=O)[C@@H](NC(=O)/C(=N\OCC(=O)O)c3csc(N)n3)[C@H]2SC1 22.9%, COCc1ccc(CN2CCC(Oc3ccc(C(=O)NCc4ccccn4)cc3)CC2)o1 -1.54%, O=C(O)CCn1c(SCc2cc(=O)n3ccccc3n2)nc2ccsc2c1=O 0.383%, Cc1ccc2c(=O)oc(N(C)C)nc2c1 0.463%, Cc1cc(NC(=O)/C=C/C(=O)N(c2ccccc2C)C(C(=O)NC2CCCC2)c2ccc(F)cc2)no1 (stereo not drawn) 0.894%, Cc1ccc(N2CCN(C(=O)c3cccs3)CC2)c(C)c1 0.336%, CCC(CC)c1nnc(NC(=O)C2CCN(C(=O)c3ccco3)CC2)s1 0.307%, CCOc1ccc(CN2CCC(n3nccc3NC(=O)C3CC3)CC2)cc1CO 1.61%, O=C(CN1CCN(c2ncccn2)CC1)Nc1ccccc1C(F)(F)F -0.265%, CCCN(CC(=O)Nc1ccc(OC)c(OC)c1)CC(=O)Nc1ccc(F)c(F)c1F 3.86%, Cc1cc(C)c(CN2CCN(C(=O)Cn3ccc(NC(=O)OCc4ccccc4)nc3=O)CC2)c(C)c1 1.66%, Cc1cc(C)nc(NNC2=CC(=O)CC(C)(C)C2)n1 2.32%, CCCN(CC(=O)NC(=O)NC1CCCCC1)CC(=O)Nc1cc(Cl)ccc1Cl -0.226%, CCC(C)(C)c1ccc(OCC(=O)N(C)C)c(C(C)(C)CC)c1 1.97%, CS(=O)(=O)N1CCC(C(=O)N2CCN(c3ccccc3)CC2)CC1 -0.437%, O=C1COc2ccc(C(=O)COC(=O)c3cccnc3Cl)cc2N1 4.34%, Cc1cccc(-c2nc3c(c(SCC(=O)N4CCOCC4)n2)CCCC3)c1 -0.478%, CC(C(=O)N(C)CC(=O)Nc1ccccc1C(F)(F)F)N1C(=O)c2ccccc2C1=O (stereo not drawn) 1.14%, Cc1nc(C)c2c(c1C(F)(F)F)-c1ccccc1C2(F)F 1.49%, COc1ccc(Cc2nnc(SCC(=O)c3cccc([N+](=O)[O-])c3)n2C)cc1 0.228%, CCn1c(=S)sc2c(=O)n(CC(=O)Nc3cccc(Br)c3)c(C)nc21 -0.393%, Cc1nc2ccc(NC(=O)N3CCC(c4ccccc4)C3)cc2nc1C (stereo not drawn) -3.95%, Cc1nc(NC(=O)CCC(=O)O)sc1C(=O)N(C)C -0.461%, CCOc1ccc(N(CC)S(=O)(=O)c2cccc3nsnc23)cc1 3.87%, Cc1cc(Br)ccc1SCC(=O)OCC(=O)NCc1ccc2c(c1)OCO2 -1.13%, NC(N)=NCCCc1cn(CC(=O)N2CCNCC2)nn1 -0.256%, CO/N=C(\C(=O)N[C@@H]1C(=O)N2C(C(=O)O)=C(COC(C)=O)CS[C@H]12)c1csc(N)n1 (stereo in doubt) 8.29% and 6.28% and 10.6%, CC(=O)Oc1cc2c(C(=O)NCCN3CCOCC3)c(C)oc2c2ccccc12 -0.716%, Cn1c(SCC(=O)N2CCCCC2)nc2c(c1=O)SCC2 -1.34%, COc1ccccc1CNS(=O)(=O)c1cc(C(=O)NCc2ccccn2)c(Cl)cc1Cl 2.38%, CCCn1nc(C(=O)OCc2nc(N)nc(Nc3ccccc3C)n2)c2ccccc2c1=O -0.106%, Cc1sc2ncn(CC(=O)NCCCC(=O)NCc3ccc(F)cc3)c(=O)c2c1C 0.451%, CCOC(=O)C(C)N(c1ccccc1Cl)S(C)(=O)=O (stereo not drawn) 1.82%, CC(C)c1ccc(C=NNc2ccc([N+](=O)[O-])cn2)cc1 -4.43%, COc1cc(/C=C/C(=O)O)cc(S(=O)(=O)Nc2ccccc2SC)c1OC 2.56%, CCN1C[C@@H]2[C@@H]3C(=O)N(C)C(=O)[C@@H]3[C@](C)(C1=O)N2C(=O)c1ccccc1 -2.13%, C=CCNc1nc(Nc2ccc(Cl)cc2)nc(OC)n1 -0.456%, CCOC(=O)C1=C(O)/C(=C/c2ccc(OCC(=O)Nc3ccc(C)cc3)cc2)N=C1C 0.825%, Oc1c(Cl)cc(Cl)c(Cl)c1Cc1c(O)c(Cl)cc(Cl)c1Cl -0.191%, COC(=O)[C@@H](NC(=O)NCc1cccc(OC)c1)C(C)C 1.36%, CC(=O)c1nnn(-c2ccc(Cl)cc2C#N)c1C -3.28%, COc1cccc(Cn2cnc3c([N+](=O)[O-])c(C)c(C)cc32)c1 -1.77%, Cc1ccc(C)c(-n2ccnc2SCC(N)=O)c1 -0.0657%, COc1ccc(C(=O)Nc2ccc(C(=O)NCC3CCCO3)cc2)c(OC)c1OC (stereo not drawn) 2.3%, Cc1ccc(NC(=O)Cn2cccc2C2=NC(c3ccccc3)CO2)c(C)c1 (stereo not drawn) 0.882%, O=C(CSc1ccsc1[N+](=O)[O-])N1CCCCC1 1.32%, CCCCNS(=O)(=O)c1ccc(S(=O)(=O)n2cnc3ccccc32)cc1 0.219%, CCCn1c(N)c(C(=O)CSc2nc3ccccc3c(=O)n2-c2ccc(OC)cc2)c(=O)[nH]c1=O 0.469%, CC(=O)c1ccc(N2C(=NC(=O)C(C)C)SC3CS(=O)(=O)CC32)cc1 (stereo not drawn) -0.954%, COc1cc(OC)c(NS(=O)(=O)c2cn(C)cn2)cc1Cl 0.525%, OCCC1CN(Cc2ccc3nsnc3c2)CCN1C1CCCC1 (stereo not drawn) -1.26%, Cc1ccc(OCCNC(=O)c2cccc(S(=O)(=O)N3CCN(Cc4ccccc4)CC3)c2)cc1 -0.305%, COc1cc(C(=O)NCc2ccc3c(c2)cc(C)n3C)cc(OC)c1OC 1.89%, O=C1OC(Oc2ccc(Br)cc2)(c2ccccc2)c2ccccc21 (stereo not drawn) -1.96%, CC12CCC(C(=O)N(CCC#N)CCC#N)(CC1=O)C2(C)C (stereo not drawn) 0.103%, COC(=O)c1cc(NC2c3ccccc3C(=O)N2c2ccc(Cl)cn2)cc(C(=O)OC)c1 (stereo not drawn) -1.05%, CC(C)n1c(=S)[nH]c2cc(C(F)(F)F)ccc21 -0.144%, CCOC(=O)CC(NC(=O)C1c2ccccc2Oc2ccccc21)c1ccc(C)cc1 (stereo not drawn) 1.2%, Cc1c(C=O)n(C)n(-c2ccccc2)c1=O 0.314%, COc1ccc(C2CC(=O)Oc3ccc(C(C)(C)C)cc32)cc1 (stereo not drawn) -0.823%, CC(NC(=O)CN(C)S(=O)(=O)c1ccc(F)cc1)C1CC2CCC1C2 (stereo not drawn) -0.793%, Cn1cc(S(=O)(=O)N2CCC(Cc3ccccc3)CC2)c(=O)n(C)c1=O 1.59%, COc1ccc(/C=N/NC(=O)Cn2cc(C(F)(F)F)ccc2=O)cc1 0.0809%, Clc1ccc(C2=CSC3=Nc4cccc5cccc(c45)N23)cc1 0.203%, COc1ccc2c(c1)c1ncn(Cc3ccccn3)c(=O)c1n2C -1.99%, CCCn1c(N)c(C(=O)CSc2nnc(-c3cccnc3)n2-c2ccc(C)cc2C)c(=O)[nH]c1=O 0.224%, CCC(Sc1nncn1C)C(=O)Nc1nnc(-c2ccc(Cl)cc2)s1 (stereo not drawn) -3.46%, O=C(Cn1c[n+](CC(=O)c2ccc([N+](=O)[O-])cc2)cn1)c1ccc([N+](=O)[O-])cc1 -0.902% and -2.71%, COc1cccc(CNC(=O)C2CCCN(c3ncnc4c3nc3n4CCCCC3)C2)c1 (stereo not drawn) 0.109%, C=CCN(Cc1nc(-c2cc(OC)c3c(c2)OCO3)oc1C)C1CCS(=O)(=O)C1 (stereo not drawn) -0.881%, CCC(=O)OCc1c(C(F)(F)F)nn(C)c1Oc1cccc(C(F)(F)F)c1 0.811%, O=C(Nc1c(Br)cc2c(c1Br)Cc1ccccc1-2)C(F)(F)F -0.671%
